In PubChem BioAssay AID492953 (The Scripps Research Institute Molecular Screening Center, 2010) one finds inhibition data, which are given here for 93 compounds.

Structures are written as SMILES. About 4,200 (1.2%) of roughly 340,000 compounds were called active.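 Rule for the calls: active = inhibition above the mean of all tested compounds plus 3 SD (cut at about 24% in these data); inactive = the rest.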 Many of the other results were omitted from the sample, so actives are more common in it than they were.

The target in this assay is Platelet-activating factor acetylhydrolase IB subunit alpha2 (Homo sapiens) (UniProt P68402). Kind of assay: PAFAH1B2 enzyme inhibitors, primary screen, biochemical, fluorescence polarization, human (AID 492953).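 Note: 0% = enzyme with DMSO and 100% = wells lacking PAFAH1B2.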 The note with it: recombinant PAFAH1B2, FP-rhodamine activity probe, at 3.39 µM, active compounds read high.
Sequence of Platelet-activating factor acetylhydrolase IB subunit alpha2 (Homo sapiens) (P68402 whole entry, looked up): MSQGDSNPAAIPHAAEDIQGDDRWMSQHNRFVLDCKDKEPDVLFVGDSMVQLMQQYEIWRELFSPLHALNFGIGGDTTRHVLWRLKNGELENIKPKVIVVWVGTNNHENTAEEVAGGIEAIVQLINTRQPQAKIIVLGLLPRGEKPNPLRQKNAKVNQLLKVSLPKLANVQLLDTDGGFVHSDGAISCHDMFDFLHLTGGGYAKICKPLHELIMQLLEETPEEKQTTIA
What is called inhibition is the drop in the measured response relative to a control, in per cent. Regarding `O=C(c1cccc(S(=O)(=O)N2CCCCCC2)c1)N1CCN(Cc2ccccc2)CC1`, the inhibition is 0.99% (inactive).
On to `CCCC1NC(=S)NC(C)=C1C(C)=O` (stereo not drawn), for which the inhibition is -9.47% (inactive).
Under `O=C1CCC/C=C/C[C@@H](CC(=O)N(CCO)Cc2ccccc2)C(=O)NC[C@H](c2ccccc2)O1` stands -0.45% (inactive); under `O=c1[nH]c(/C=C\c2cccc(C(F)(F)F)c2)nc(O)c1[N+](=O)[O-]`, 27.5% (active).
In the case of `CC1CN(Cc2ccccc2)C(=S)NC1=O` (stereo not drawn), the inhibition was 29.8% (active).
Under `CCOCc1nnc(NC(=O)CSc2ccc(C)cc2)s1` stands -28.2% (inactive).
Regarding `COc1cccc(CC(=O)OCC(=O)NCc2ccc3c(c2)OCO3)c1`, the inhibition was 8.95% (inactive).
Take `O=C(Cc1c(O)c2ccccc2[nH]c1=O)NCc1ccccc1`: the inhibition is 2.81% (inactive).
Under `O=C(Cn1cnc2ccccc21)Nc1ccccc1-c1ccccc1` stands 5.45% (inactive).
Under `CC(C)(C)c1cc(CN2CCN(CCC#N)CC2)cc(C(C)(C)C)c1O` stands 1.53% (inactive).
To `COc1ccc(C(CNC(=O)c2cc(S(=O)(=O)Nc3cccc(C)c3)ccc2C)N2CCCC2)cc1` (stereo not drawn) belongs 4.75% (inactive); to `N#Cc1c(-c2ccc(F)cc2)nc(-c2ccccc2)[nH]c1=O`, 1.36% (inactive); to `Cc1cc[n+](-c2[nH]c(=O)sc2/C=N/NC(=O)c2ccccc2[O-])cc1C`, 8.46% (inactive).
On to `CC1(c2ccccc2)CC(C)(C)N(C(=O)c2cc([N+](=O)[O-])cc([N+](=O)[O-])c2)c2ccccc21` (stereo not drawn), for which the inhibition is -0.31% (inactive).
As for `Cn1c(=O)c(=O)n(C)c2cc(S(=O)(=O)CCC(=O)N3CCCCC3)ccc21`, the inhibition was 5.13% (inactive).
Under `CCN(CC)C(=O)Oc1ccc(Br)cc1C(=O)Nc1ccc(F)c(Cl)c1` stands 7.03% (inactive); under `CC(OC(=O)/C=C/c1ccccc1)C(=O)NC1CCCCC1C` (stereo not drawn), 1.18% (inactive); under `Cc1ccc(-c2cc(=O)[nH]c(NCc3ccccc3)n2)cc1`, 24.5% (active).
Under `O=C(CNC(=O)OCc1ccccc1)Oc1cc2oc(=O)cc(-c3ccccc3)c2cc1Cl` stands 45.7% (active).
To `CC1(C)Cc2ccccc2-c2nc(CN3CCOCC3)[nH]c(=O)c21` belongs 6.87% (inactive); to `CN(C)c1ccc(S(=O)(=O)NCC(=O)NCC2CCCCC2)cc1[N+](=O)[O-]`, 8.33% (inactive).
On to `COc1ccc(CC(=O)Nc2nc(-c3ccc(F)c(F)c3)cs2)cc1OC`, for which the inhibition was 4.28% (inactive).
To `CCC(=O)N1CCC(C(N)=O)(N2CCCCC2)CC1` belongs -0.67% (inactive).
To `Cc1ccc(NC(=S)NCCc2ccc(Cl)cc2)c(C)c1` belongs 24.7% (active); to `Cc1ccc(-c2nc(CSCC(=O)NC3CCN(Cc4ccccc4)CC3)c(C)o2)cc1`, 3.88% (inactive); to `O=C(Nc1ccccc1)Oc1cccc2cccnc12`, 3.18% (inactive).
On to `COc1ccc(N(Cc2ccccc2)S(=O)(=O)c2cccc(C(=O)O)c2)cc1`, for which the inhibition is -0.1% (inactive).
With `CC(=O)Nc1ccc(S(=O)(=O)NC2(C(F)(F)F)C(=O)NC(C)=C2C#N)cc1` (stereo not drawn), the inhibition was 0.09% (inactive).
Turning to `O=C(/C=C/c1ccc(Cl)cc1)N1CCN(c2ccccc2[N+](=O)[O-])CC1`, the inhibition is -2.36% (inactive).
Under `O=C(CN1CCSCC1)N/N=C/c1ccc(F)cc1` stands -6.64% (inactive); under `CC1CCC(NC(=O)CNC(=O)c2ccc3ccccc3c2)CC1` (stereo not drawn), 7.58% (inactive); under `COc1ccccc1C(=O)NCC(=O)NCCSc1ccc(Br)cc1`, 27.3% (active).
To `Cc1cccc(NC(=O)Cc2ccc(Br)cc2)n1` belongs 8.34% (inactive); to `CC(=O)CC(CC(=O)NC1CCCCC1)c1ccccc1` (stereo not drawn), 5.22% (inactive).
Turning to `CSCc1cc(N2CCOCC2)nc(SCc2ccc(Cl)cc2Cl)n1`, the inhibition was 10.7% (inactive).
As for `O=C(CSc1nc(C2CC2)nc2ccccc12)Nc1cccc(O)c1`, the inhibition is -0.49% (inactive).
For `Cc1ccc(CCN2CC(C(=O)NCCc3ccccc3)CC2=O)cc1` (stereo not drawn), the inhibition was 7.51% (inactive).
To `Cc1ccc(NS(=O)(=O)c2ccc3c(c2)NC(=O)CO3)cc1` belongs 19.2% (inactive); to `CCO/N=C(/C)c1c(O)cc(-c2ccccc2)n(-c2ccccc2)c1=O`, 7.22% (inactive); to `O=C(CSc1ccc([N+](=O)[O-])cn1)Nc1ccc(N2CCOCC2)c(Cl)c1`, -0.87% (inactive).
With `CCc1nnc(NC(=O)c2cccc(S(=O)(=O)N(C)c3ccc(OC)cc3)c2)s1`, the inhibition is 10.2% (inactive).
Take `CCOC(=O)/C(C#N)=C/c1cn(CCC(=O)O)nc1-c1ccc(Br)cc1`: the inhibition was 2.11% (inactive).
With `CCc1ccc2nc3sc(C(=O)Nc4nnc(CC)s4)c(N)c3cc2c1`, the inhibition was 32.2% (active).
To `O=C(C1CCN(CC2CCCCC2)CC1)N1CCCC1` belongs 0.2% (inactive); to `CC1CN(C(=O)c2cc(COc3c(F)cccc3F)on2)CCN1C` (stereo not drawn), 0.48% (inactive); to `ONC(=Nc1ccc(Cl)cc1)c1ccccc1Cl`, 15% (inactive).
Under `Cc1ccc(C(=O)OCC(=O)NCc2ccc3c(c2)OCO3)s1` stands -1.11% (inactive).
Turning to `CCOc1cc(/C=N/NC(=O)c2cccc(S(=O)(=O)N3CCOCC3)c2)ccc1OCC(=O)N(C)C`, the inhibition is 2.5% (inactive).
Under `C=CCNC(=O)CCCC(=O)NCC=C` stands 2.09% (inactive); under `CCOC(=O)c1c(NC(=O)CSc2nnc(C)c(=O)[nH]2)sc2c1CCC2`, 66.8% (active); under `COc1ccc(S(=O)(=O)NCCCc2ccccc2)cc1`, 13.7% (inactive).
For `NS(=O)(=O)c1ccc(N=Nc2c(O)[nH]c3ccc(Br)cc23)cc1`, the inhibition was 11.8% (inactive).
In the case of `Cc1ccc(S(=O)(=O)/N=C(/NC(=S)Nc2c(C)n(C)n(-c3ccccc3)c2=O)c2ccccc2)cc1`, the inhibition is 9.33% (inactive).
To `Cc1ccc(S(=O)(=O)N2CCC(C(=O)N3CCCCCCC3)CC2)cc1` belongs -2.62% (inactive); to `Cc1ccc(CSc2nc(-c3ccccc3)c(C#N)c(=O)[nH]2)cc1`, 24.4% (active); to `COc1ccc(NS(=O)(=O)c2ccc(O)c(C(=O)OCC(=O)NC3CCCCC3)c2)cc1`, 19.8% (inactive).
To `CC(=O)N(C1=C(Cl)C(=O)c2ccccc2C1=O)c1ccc(C(=O)O)cc1` belongs 15.6% (inactive); to `COc1ccc(CN2CCN(C(=O)c3cc(C4CC4)nn3-c3ccccc3)CC2)cc1F`, 2.17% (inactive).
Under `CCCCNC(=O)N1CCN(S(C)(=O)=O)CC1` stands 3.98% (inactive); under `O=C1NC2(CCCCCC2)C(=O)N1CCS(=O)(=O)Oc1ccccc1`, 7.86% (inactive); under `COc1ccc(Br)cc1/C=N/Nc1ccc(S(=O)(=O)Nc2ccccc2C(=O)O)cc1[N+](=O)[O-]`, 4.57% (inactive).
Consider `CN1C(C)(C)CC(NC(=O)CCC(=O)NC2CC(C)(C)N(C)C(C)(C)C2)CC1(C)C`, for which the inhibition was 2.28% (inactive).
To `COc1cccc(C=CC(=O)C=CC=Cc2ccccc2)c1` belongs -1.3% (inactive); to `Cn1cnnc1SCC(=O)NNC(=O)COc1ccc(Br)cc1`, 8.93% (inactive).
To `Nc1ccc2nc3c(=O)[nH]c(=S)[nH]c3nc2c1` belongs 33.8% (active); to `COc1cc(C(=O)Nc2cc(C(F)(F)F)ccc2-n2cncn2)cc(OC)c1OC`, -1.88% (inactive); to `Cc1ccc(S(=O)(=O)n2nc(OC(=O)C(C)(C)C)cc2N)cc1`, 24.3% (active).
As to `C=CCC[C@H](Cc1ccc(F)cc1)C(=O)OC[C@@H](NC(=O)[C@@H](CC=C)CC(=O)N[C@H](CO)Cc1ccccc1)C(C)(C)C`, the inhibition was 13.2% (inactive).
To `NS(=O)(=O)c1ccccc1NC(=O)c1c(O)c2ccccc2[nH]c1=O` belongs 2.89% (inactive).
With `O=c1ccc2c(-c3ccccc3S(=O)(=O)O)c3ccc(O)c(O)c3oc-2c1O`, the inhibition was 26.6% (active).
To `CC(C)C(c1nnnn1CCc1ccccc1)N1CCN(C(=O)c2ccco2)CC1` (stereo not drawn) belongs 3.54% (inactive); to `Cc1ccc(S(=O)(=O)N2CCC(N3CCCCCC3)CC2)cc1`, 5.12% (inactive); to `O=C(CNC1CCCCC1)NCC1(c2ccccc2)CCCC1`, 26.9% (active).
To `CN(C)CCNC(=O)c1ccc(Cl)c2cc3ccccc3nc12` belongs -1.08% (inactive); to `Cc1ccc(C(=O)NCC(=O)OCC(=O)NC2CCCCCCC2)cc1`, -0.8% (inactive).
For `CCCc1[nH]nc2c1C(C1CC=CCC1)C(C#N)=C(N)O2` (stereo not drawn), the inhibition is 27.5% (active).
To `COc1cccc(CNn2cn[nH]c2=S)c1OCc1ccccc1` belongs 0.39% (inactive); to `O=C(Nc1ccccc1)C1CC(=O)n2c(nc3ccccc32)N1` (stereo not drawn), -1.27% (inactive).
To `O=C(C1CC1)N1CCN=C1SCc1ccc(Cl)cc1` belongs 10.5% (inactive).
Regarding `CC(=O)NC1=NC(=O)CS1`, the inhibition was -3.07% (inactive).
Regarding `O=C(COc1ccccc1Cl)Nc1ccccc1C(=O)NC1CC1`, the inhibition was 0.96% (inactive).
Regarding `Cc1cccc(NS(=O)(=O)c2ccc([N+](=O)[O-])cc2)n1`, the inhibition was 1.97% (inactive).
Take `COc1cc(C(=O)NCC2(c3ccccc3)CCCC2)ccc1OC(C)C`: the inhibition is 69.7% (active).
To `Cc1ccc(CNS(=O)(=O)CCNC(=O)c2ccccc2)cc1` belongs 0.61% (inactive); to `CCc1ccc(S(=O)(=O)Nc2cc3c(cc2N2CCCCC2)n(C)c(=O)c(=O)n3C)cc1`, 28.5% (active).
Consider `CC1CCC2CCCCC2N1C(=O)c1cc([N+](=O)[O-])cc([N+](=O)[O-])c1` (stereo not drawn), for which the inhibition is 24.7% (active).
As to `COC(=O)[C@@H]1C[C@H]2CC[C@H](O)C[C@H]2N1Cc1ccc(N2CCN(C)CC2)cc1`, the inhibition was -3.13% (inactive).
To `CC(Oc1ccc(Cl)cc1)c1ccnn1S(C)(=O)=O` (stereo not drawn) belongs 29.6% (active); to `C[C@@H](NC(=O)[C@@H]1Cc2ccccc2CN1)C(=O)NC1CCCC1`, 1.64% (inactive); to `CCCc1cc(=O)[nH]c(SCc2ccc(C#N)cc2)n1`, 25.2% (active).
Under `O=C(CNC(=O)c1ccc(-c2ccccc2)cc1)OCc1ccc(Cl)cc1` stands 1.38% (inactive); under `O=C(c1cc2c(s1)CCC2)N1CCN(c2ccccc2)CC1`, 1.7% (inactive); under `Cc1ccc(N(C(=O)c2ccc(CN3CCOCC3)o2)C(C(=O)NCCC(C)C)c2cccs2)c(C)c1` (stereo not drawn), 2.55% (inactive).
